This note sets out measurements from the supplement of paper PMC11624193, “Coupling cellular drug-target engagement to downstream pharmacology with CeTEAM” (Nature Communications, 2024).

Structures can show the parent of a compound that is named as a salt. Unmarked numbers belong to inactive results.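 Rule for the calls: active = log2 fold change beyond 2 SD from the library mean after excluding viability outliers; inactive = within 2 SD.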

The target in this assay is PARP1 L713F-nLuc biosensor (HCT116) (UniProt P09874). Nature of the assay: PARP1 L713F-nLuc/akaLuc ratio relative to DMSO control (biosensor stabilization) (fold change); higher = more PARP1 biosensor stabilization (target engagement / stabilizer), active = hit call of the paper. As to conditions: stock concentration (mM; final µM = stock mM x 1): 10; 24 h.
Sequence of PARP1 L713F-nLuc biosensor (HCT116) (P09874 whole entry L713F, looked up): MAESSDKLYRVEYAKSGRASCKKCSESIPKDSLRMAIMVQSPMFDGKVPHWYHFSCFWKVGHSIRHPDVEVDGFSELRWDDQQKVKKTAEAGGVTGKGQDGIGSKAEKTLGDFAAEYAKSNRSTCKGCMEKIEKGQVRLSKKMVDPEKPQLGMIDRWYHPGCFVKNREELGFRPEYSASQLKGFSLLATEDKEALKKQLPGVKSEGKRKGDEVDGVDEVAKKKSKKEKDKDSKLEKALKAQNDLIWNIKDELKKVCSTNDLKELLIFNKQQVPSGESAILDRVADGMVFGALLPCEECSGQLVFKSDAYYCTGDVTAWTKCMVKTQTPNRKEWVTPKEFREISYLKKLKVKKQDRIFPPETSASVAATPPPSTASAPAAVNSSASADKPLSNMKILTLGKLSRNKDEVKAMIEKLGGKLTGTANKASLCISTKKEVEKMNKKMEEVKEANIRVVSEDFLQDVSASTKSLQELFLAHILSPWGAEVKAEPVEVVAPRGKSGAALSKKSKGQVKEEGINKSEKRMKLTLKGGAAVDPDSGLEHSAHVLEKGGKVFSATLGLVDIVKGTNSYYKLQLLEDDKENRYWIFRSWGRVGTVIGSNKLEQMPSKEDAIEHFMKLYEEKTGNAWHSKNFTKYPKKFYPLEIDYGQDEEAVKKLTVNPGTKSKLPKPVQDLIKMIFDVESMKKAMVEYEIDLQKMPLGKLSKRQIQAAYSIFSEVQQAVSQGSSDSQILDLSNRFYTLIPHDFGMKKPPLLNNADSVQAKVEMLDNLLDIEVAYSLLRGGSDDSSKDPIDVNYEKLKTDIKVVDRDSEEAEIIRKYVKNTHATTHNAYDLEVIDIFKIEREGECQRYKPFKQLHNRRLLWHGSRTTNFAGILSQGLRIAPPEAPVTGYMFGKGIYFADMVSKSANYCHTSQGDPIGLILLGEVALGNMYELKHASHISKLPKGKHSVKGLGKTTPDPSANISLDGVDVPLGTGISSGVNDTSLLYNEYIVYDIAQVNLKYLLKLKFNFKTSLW
On to `CC(C)=CC(=O)O[C@H]1Cc2cc3ccc(=O)oc3cc2OC1(C)C` [Decursin], for which the “PARP1 L713F-nLuc/akaLuc ratio” value was 0.768.

Regarding `CS(=O)(=O)c1ccc(Oc2cc(F)cc(C#N)c2)c2c1[C@H](O)C(F)(F)C2`, the “PARP1 L713F-nLuc/akaLuc ratio” value is 1.42.

With `N#Cc1cc2cc(CN3CCC(Nc4ncnc5sc(CC(F)(F)F)cc45)CC3)ccc2[nH]1`, the “PARP1 L713F-nLuc/akaLuc ratio” value is 1.05.

As for `C[C@@H](COCCC(=O)N1CCN(c2ncc(C(F)(F)F)cn2)CC1)Nc1cn[nH]c(=O)c1C(F)(F)F`, the “PARP1 L713F-nLuc/akaLuc ratio” value is 2.09.

In the case of `O=C(c1ccc(OCCN2CCCCC2)cc1)c1c(-c2ccc(O)cc2)sc2cc(O)ccc12` [Raloxifene HCl], the “PARP1 L713F-nLuc/akaLuc ratio” value was 0.932.

On to `Cn1cc(C2=C(c3c4n(c5ccccc35)CCC(CN)C4)C(=O)NC2=O)c2ccccc21` (configuration not stated) [Bisindolylmaleimide X (hydrochloride)], for which the “PARP1 L713F-nLuc/akaLuc ratio” value was 0.725.

Consider `CCNC(=O)C#Cc1ccc2c(C(=Nc3ccc(CN(C)C)cc3)c3ccccc3)c(O)[nH]c2c1`, for which the “PARP1 L713F-nLuc/akaLuc ratio” value was 0.604.

As to `O=C1CCc2c(ccc3ccccc23)O1` [Splitomicin], the “PARP1 L713F-nLuc/akaLuc ratio” value was 0.895.

On to `N[C@H]1C[C@@H]1c1ccc(-c2cccc(O)c2)cc1`, for which the “PARP1 L713F-nLuc/akaLuc ratio” value was 0.692.

For the compound `Cc1cnc(Nc2ccc(OCCN3CCCC3)cc2)nc1Nc1cccc(S(=O)(=O)NC(C)(C)C)c1` [Fedratinib (hydrochloride hydrate)], the “PARP1 L713F-nLuc/akaLuc ratio” value is 0.551.

On to `O=C(Nc1ccc(C(F)(F)F)cc1)Nc1ccc(S(=O)(=O)N2CCC[C@H]2C(=O)Nc2ccccc2)cc1`, for which the “PARP1 L713F-nLuc/akaLuc ratio” value was 0.728.

Turning to `NC(=O)c1cccc2cn(-c3ccc([C@@H]4CCCNC4)cc3)nc12` [Niraparib (R-enantiomer)], the “PARP1 L713F-nLuc/akaLuc ratio” value was 8.24 (active).
